The record followed here is PubChem BioAssay (NCATS).

Assay [1] concerns the target Lysosomal acid glucosylceramidase (Homo sapiens) (UniProt P04062). Description: Glucocerebrosidase-p2 (AID 348; in the data active means potency below about 10 µM; further: potency means the concentration at half of the fitted maximal effect). The following applies: purified GBA, blue fluorogenic substrate, 40 min. In a few lines: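 Compounds titrated from 0.6 nM upwards against 0.2 nM enzyme in pH 5.9 citric acid/KH2PO4, taurocholate, tween-20; blue fluorogenic substrate 80 uM, 40 min room temperature, stopped and read Ex 365/Em 440 for AC50.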

Assay [2] addresses Cytochrome P450 1A2 (Homo sapiens) (UniProt P05177). Description: p450-cyp1a2 (AID 410; calls by dose curve; further: potency means the concentration at half of the fitted maximal effect). The settings on record: recombinant CYP1A2, luciferin-ME demethylation, luminescence; series mostly up to 11.4 µM. Put shortly:
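Human CYP1A2 (20nM) demethylated Luciferin-ME at its Km (100uM) in 100mM KPO4. After 10 min compound preincubation, NADPH regeneration ran the reaction 60 min at room temperature. Luciferin was read by luminescence, normalized to 57 uM furafylline.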

A short description of assay [3]: NFAT Signaling Pathway (AID 444).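 Further: carbachol stimulus at about its EC50 of 1 µM final; on the % scale 0 is the no-effect control and ±100 the full control effect.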 The following applies: Jurkat NFAT-bla M1, carbachol, beta-lactamase ratio, 5 h; at 7.69 µM (top of the series) unless noted. In a few lines:
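Jurkat cells with NFAT-driven β-lactamase reporter and co-expressed M1 receptor, stimulated with carbachol (final 1 uM, ~EC50), compound titration, 5 h at 37 °C. CCF4 loaded 1 h at RT; 460/530 nm ratio gave %activity and AC50.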

Assay [4] in a line: Stat Signaling Pathway (AID 446).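 Further: ME-180 cervical cancer cells given 40 pM IL-6 alongside compound; SIE-controlled beta-lactamase reporter measured as 460/530 nm FRET emission ratio; on the % scale 0 is the no-effect control and ±100 the full control effect.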 The following applies: ME-180 (cervical carcinoma) SIE beta-lactamase reporter, IL-6 stimulated, 5 h; at 7.69 µM (top of the series) unless noted. In a few lines:
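ME-180 cells carrying a SIE-driven beta-lactamase reporter are stimulated with 40 pM IL-6 for 5 h at 37C in the presence of compound. The 460/530 nm FRET substrate ratio is read after 2.5 h at RT. Data are normalised to 300 pM IL-6 and to 125 nM JAK inhibitor controls.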

Assay [5] has as its target Glucocorticoid receptor (Homo sapiens) (UniProt P04150). The experiment in a line: GR-GFP Redistribution (AID 450;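 active means compounds whose dose series gives a full or clear partial fitted curve of increased nuclear translocation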; further: potency means the concentration at half of the fitted maximal effect). The settings on record: U2OS GR-GFP nuclear translocation, laser cytometry, 2 h.
Assay [6] shares this target. The experiment in a line: GR-EFC Redistribution (AID 451; calls by dose curve; further: potency means the concentration at half of the fitted maximal effect). The following applies: CHO-K1 GR-EFC translocation, beta-gal luminescence, 2 h. Put shortly:
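CHO-K1 cells expressing nuclear EA and GR-ED fragments of b-gal; compounds titrated up to 46 uM final, 2 h at 37 C. GR nuclear translocation read as complemented b-gal luminescence after 1 h RT detection.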

For assay [7], the target named is Mitogen-activated protein kinase 10 (Mus musculus) (UniProt Q61831). The experiment in a line: JNK3 AlphaScreen Assay (AID 530).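 Further: kinase came from lysate of stimulated human HepG2 cells; signal reports phosphorylation of biotinylated GST-cJun 1-79 at Ser73 with 10 µM ATP; on the % scale 0 is the no-effect control and ±100 the full control effect.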 The settings on record: JNK3 lysate, c-Jun phosphorylation; series mostly up to 11.4 µM. In a few lines:
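qHTS format: compounds tested as titrations against IL-1beta/TNF-alpha-activated HepG2 lysate JNK3 with biotin-GST-cJun substrate and 10 uM ATP at room temperature. Loss of anti-phospho-cJun AlphaScreen signal indicates inhibition.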

Assay [8] deals with 3',5'-cyclic-AMP phosphodiesterase 4B (Homo sapiens) (UniProt Q07343). Description: qHTS Assay for Inhibitors of PDE-IV (AID 607; active means well fitted activation curve with a large enough effect in the main read-out, with a control signal flat, not every such curve was filed as active; further: % of control where 0% means no effect). The following applies: HEK293 ACTOne CNG channel cells, membrane potential fluorescence; series mostly up to 22.9 µM. Put shortly:
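HEK293 ACTOne cells with CNG channel (1000/well), endogenous PDE4; membrane potential dye, compounds up to 22.9 uM final. Fluorescence Ex 535/Em 590; RO 20-1724 (100 uM final) as reference.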

For assay [9], the target named is Cytochrome P450 2D6 (Homo sapiens) (UniProt P10635). Description: qHTS Assay for Inhibitors and Substrates of Cytochrome P450 2D6 (AID 891; active means well fitted curve in the direction sought with a large enough effect; an effect the other way counts as inactive or inconclusive; further: potency means the concentration at half of the fitted maximal effect; nearly all actives have a fitted effect of over 60% in size). The following applies: recombinant CYP2D6, luciferin-ME EGE luminescence; series mostly up to 11.4 µM. In a few lines: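 Human CYP2D6 (5 nM) with 30 uM Luciferin-ME EGE (at Km) in 100 mM KPO4, compound preincubated 10 min, then NADPH regeneration system for 60 min at room temperature. Luciferin read by luminescence; normalized to 1.43 uM quinidine.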
Sequence of Cytochrome P450 2D6 (Homo sapiens) (P10635 whole entry, looked up): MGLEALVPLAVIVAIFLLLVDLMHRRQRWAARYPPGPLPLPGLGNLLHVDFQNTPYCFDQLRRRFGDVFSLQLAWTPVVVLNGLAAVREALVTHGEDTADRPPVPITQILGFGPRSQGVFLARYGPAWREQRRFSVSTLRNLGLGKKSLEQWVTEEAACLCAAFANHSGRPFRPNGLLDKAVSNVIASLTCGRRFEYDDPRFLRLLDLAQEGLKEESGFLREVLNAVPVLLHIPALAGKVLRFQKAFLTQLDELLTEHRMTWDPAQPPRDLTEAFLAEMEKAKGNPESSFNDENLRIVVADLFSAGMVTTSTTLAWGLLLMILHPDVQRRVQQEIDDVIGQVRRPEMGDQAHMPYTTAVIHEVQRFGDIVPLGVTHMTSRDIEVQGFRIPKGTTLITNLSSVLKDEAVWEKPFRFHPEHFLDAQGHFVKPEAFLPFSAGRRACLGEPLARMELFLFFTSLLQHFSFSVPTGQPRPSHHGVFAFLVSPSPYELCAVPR

In assay [10] the target is Cytochrome P450 3A4 (Homo sapiens) (UniProt P08684). Description: qHTS Assay for Activators of Cytochrome P450 3A4 (AID 885; active means well fitted curve in the direction sought with a large enough effect; an effect the other way counts as inactive or inconclusive; further: nearly all actives have a fitted effect of over 65% in size). The following applies: recombinant CYP3A4, Luciferin-PPXE luminescence, 60 min; series mostly up to 11.4 µM. Put shortly:
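Human CYP3A4 (20 nM) with Luciferin-PPXE at 25 uM (its KM) in 200 mM KPO4; 10 min compound preincubation, then NADPH regeneration and 60 min reaction at RT. Luciferin read by luminescence; normalized to 57 uM ketoconazole full inhibition.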

For assay [11], the target named is Cytochrome P450 2C19 (Homo sapiens) (UniProt P33261). Description: qHTS Assay for Inhibitors and Substrates of Cytochrome P450 2C19 (AID 899; active means well fitted curve in the direction sought with a large enough effect; an effect the other way counts as inactive or inconclusive; further: nearly all actives have a fitted effect of over 60% in size; further: potency means the concentration at half of the fitted maximal effect; on activity, negative = inhibition: on the % scale 0 is the no-effect control and ±100 the full control effect). The settings on record: recombinant CYP2C19, luciferin-H EGE luminescence; series mostly up to 11.4 µM. In a few lines:
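5 nM human CYP2C19 with 10uM Luciferin-H EGE (at KM) in 50mM KPO4, compound preincubated 10 min at 37C, then NADPH regeneration for 60 min at 37C. Luciferin read by luminescence after detection reagent; normalized to 57uM ketoconazole as full inhibition.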

Assay [12] deals with Cytochrome P450 2C9 (Homo sapiens) (UniProt P11712). The experiment in a line: qHTS Assay for Inhibitors and Substrates of Cytochrome P450 2C9 (AID 883; active means well fitted curve in the direction sought with a large enough effect; an effect the other way counts as inactive or inconclusive; further: on the % scale 0 is the no-effect control and ±100 the full control effect; nearly all actives have a fitted effect of over 60% in size). The following applies: recombinant CYP2C9, luciferin-H luminescence, 60 min; series mostly up to 11.4 µM. Put shortly: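 Human CYP2C9 (10nM) with Luciferin-H at 100uM (its KM) in 25mM KPO4; compound preincubated 10 min at 37C, then NADPH regeneration for 60 min at 37C. Luciferin read by luminescence after detection reagent; normalized to 57uM sulphaphenazole as full inhibition.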
Sequence of Cytochrome P450 2C9 (Homo sapiens) (P11712 whole entry, looked up): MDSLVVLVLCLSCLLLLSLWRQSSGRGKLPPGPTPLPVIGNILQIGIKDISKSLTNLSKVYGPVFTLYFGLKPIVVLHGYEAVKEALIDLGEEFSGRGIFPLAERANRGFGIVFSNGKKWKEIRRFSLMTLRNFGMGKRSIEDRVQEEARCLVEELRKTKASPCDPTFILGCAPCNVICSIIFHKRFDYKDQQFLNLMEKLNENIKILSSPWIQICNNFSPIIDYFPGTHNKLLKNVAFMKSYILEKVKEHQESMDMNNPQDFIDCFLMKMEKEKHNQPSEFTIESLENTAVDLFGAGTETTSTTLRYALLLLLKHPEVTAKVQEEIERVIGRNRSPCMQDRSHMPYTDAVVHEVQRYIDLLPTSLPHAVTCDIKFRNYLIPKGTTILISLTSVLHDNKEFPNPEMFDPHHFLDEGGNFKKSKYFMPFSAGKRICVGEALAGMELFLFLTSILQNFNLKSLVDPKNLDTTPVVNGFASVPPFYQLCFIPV

Assay [13] has as its target Cytochrome P450 3A4 (Homo sapiens) (UniProt P08684). The experiment in a line: qHTS Assay for Inhibitors and Substrates of Cytochrome P450 3A4 (AID 884; active means well fitted curve in the direction sought with a large enough effect; an effect the other way counts as inactive or inconclusive; further: on the % scale 0 is the no-effect control and ±100 the full control effect; nearly all actives have a fitted effect of over 50% in size). The following applies: recombinant CYP3A4, Luciferin-PPXE luminescence; series mostly up to 57.1 µM. In a few lines:
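20 nM human CYP3A4 with 25 uM Luciferin-PPXE (at KM) in 200 mM KPO4, preincubated 10 min with compound; NADPH regeneration started a 60 min RT reaction. Luciferin detected by luminescence, normalized to 57 uM ketoconazole as full inhibition.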

Values without a mark were called inactive. Records with an inconclusive call do not appear. The source made the active and inactive calls. Unless noted, the call rests on the fitted dose curve; in most records, active means well fitted curve in either direction with a large enough effect (not every such curve was filed as active); inconclusive means small, poorly fitted or top-dose-only effect, or another doubt; inactive means flat fitted curve, though single readings scatter.

Sequence of Cytochrome P450 2C19 (Homo sapiens) (P33261 whole entry, looked up): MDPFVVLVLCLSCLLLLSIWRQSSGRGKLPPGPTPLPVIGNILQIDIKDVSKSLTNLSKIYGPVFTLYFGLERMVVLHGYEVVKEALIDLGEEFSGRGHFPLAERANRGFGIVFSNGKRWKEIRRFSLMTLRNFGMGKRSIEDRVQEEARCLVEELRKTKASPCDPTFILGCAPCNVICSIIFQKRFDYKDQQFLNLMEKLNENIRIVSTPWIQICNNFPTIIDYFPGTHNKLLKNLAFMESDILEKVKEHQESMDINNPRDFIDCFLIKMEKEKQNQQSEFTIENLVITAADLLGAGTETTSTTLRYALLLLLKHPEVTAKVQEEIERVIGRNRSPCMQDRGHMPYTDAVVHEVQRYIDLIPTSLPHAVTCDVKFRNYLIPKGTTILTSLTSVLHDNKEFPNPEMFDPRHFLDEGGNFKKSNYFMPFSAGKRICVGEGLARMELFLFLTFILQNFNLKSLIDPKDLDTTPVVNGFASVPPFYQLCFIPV
Sequence of Cytochrome P450 1A2 (Homo sapiens) (P05177 whole entry, looked up): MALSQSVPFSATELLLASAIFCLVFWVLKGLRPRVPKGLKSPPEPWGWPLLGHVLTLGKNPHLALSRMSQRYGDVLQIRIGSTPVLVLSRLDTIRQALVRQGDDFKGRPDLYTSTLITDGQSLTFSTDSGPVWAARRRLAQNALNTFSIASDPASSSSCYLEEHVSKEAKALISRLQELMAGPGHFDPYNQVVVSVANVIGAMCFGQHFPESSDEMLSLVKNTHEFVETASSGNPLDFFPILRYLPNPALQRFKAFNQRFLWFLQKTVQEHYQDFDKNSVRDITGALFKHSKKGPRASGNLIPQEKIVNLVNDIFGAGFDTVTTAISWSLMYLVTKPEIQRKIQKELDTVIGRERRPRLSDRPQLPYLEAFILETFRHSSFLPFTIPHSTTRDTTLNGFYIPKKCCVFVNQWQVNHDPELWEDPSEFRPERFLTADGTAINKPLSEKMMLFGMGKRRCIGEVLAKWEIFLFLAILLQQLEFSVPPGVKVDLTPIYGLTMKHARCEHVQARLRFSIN
Sequence of Cytochrome P450 3A4 (Homo sapiens) (P08684 whole entry, looked up): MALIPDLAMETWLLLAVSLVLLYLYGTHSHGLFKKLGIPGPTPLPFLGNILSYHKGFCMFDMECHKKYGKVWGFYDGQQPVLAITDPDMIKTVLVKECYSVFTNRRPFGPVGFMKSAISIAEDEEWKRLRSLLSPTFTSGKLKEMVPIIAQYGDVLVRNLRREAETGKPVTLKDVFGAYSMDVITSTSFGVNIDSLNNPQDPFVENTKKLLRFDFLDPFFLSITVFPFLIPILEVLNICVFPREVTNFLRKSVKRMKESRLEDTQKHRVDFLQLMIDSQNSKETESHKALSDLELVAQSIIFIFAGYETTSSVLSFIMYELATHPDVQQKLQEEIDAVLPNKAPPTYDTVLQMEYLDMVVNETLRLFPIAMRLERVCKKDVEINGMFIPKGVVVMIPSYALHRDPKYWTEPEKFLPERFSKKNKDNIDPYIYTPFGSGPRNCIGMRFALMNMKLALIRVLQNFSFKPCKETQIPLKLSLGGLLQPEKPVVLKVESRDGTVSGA
Sequence of 3',5'-cyclic-AMP phosphodiesterase 4B (Homo sapiens) (Q07343 whole entry, looked up): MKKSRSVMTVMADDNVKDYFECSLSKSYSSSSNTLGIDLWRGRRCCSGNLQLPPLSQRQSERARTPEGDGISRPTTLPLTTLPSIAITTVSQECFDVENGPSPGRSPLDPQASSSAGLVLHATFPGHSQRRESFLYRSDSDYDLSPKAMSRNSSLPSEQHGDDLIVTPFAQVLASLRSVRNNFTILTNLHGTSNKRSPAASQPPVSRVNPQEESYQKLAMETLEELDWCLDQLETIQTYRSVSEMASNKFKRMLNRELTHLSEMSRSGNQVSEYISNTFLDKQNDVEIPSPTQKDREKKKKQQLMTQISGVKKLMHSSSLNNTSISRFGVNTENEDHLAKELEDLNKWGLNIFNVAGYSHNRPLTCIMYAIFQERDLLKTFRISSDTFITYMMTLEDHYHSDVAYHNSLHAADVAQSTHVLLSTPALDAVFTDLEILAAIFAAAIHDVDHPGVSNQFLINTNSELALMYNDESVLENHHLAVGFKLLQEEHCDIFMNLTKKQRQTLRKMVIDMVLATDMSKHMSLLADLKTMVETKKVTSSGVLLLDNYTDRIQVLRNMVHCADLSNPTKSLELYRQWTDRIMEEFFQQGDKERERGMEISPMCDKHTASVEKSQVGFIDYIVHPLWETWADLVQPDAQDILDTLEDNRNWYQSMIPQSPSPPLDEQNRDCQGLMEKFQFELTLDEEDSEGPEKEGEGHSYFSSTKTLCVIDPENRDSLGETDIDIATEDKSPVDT
Sequence of Glucocorticoid receptor (Homo sapiens) (P04150 whole entry, looked up): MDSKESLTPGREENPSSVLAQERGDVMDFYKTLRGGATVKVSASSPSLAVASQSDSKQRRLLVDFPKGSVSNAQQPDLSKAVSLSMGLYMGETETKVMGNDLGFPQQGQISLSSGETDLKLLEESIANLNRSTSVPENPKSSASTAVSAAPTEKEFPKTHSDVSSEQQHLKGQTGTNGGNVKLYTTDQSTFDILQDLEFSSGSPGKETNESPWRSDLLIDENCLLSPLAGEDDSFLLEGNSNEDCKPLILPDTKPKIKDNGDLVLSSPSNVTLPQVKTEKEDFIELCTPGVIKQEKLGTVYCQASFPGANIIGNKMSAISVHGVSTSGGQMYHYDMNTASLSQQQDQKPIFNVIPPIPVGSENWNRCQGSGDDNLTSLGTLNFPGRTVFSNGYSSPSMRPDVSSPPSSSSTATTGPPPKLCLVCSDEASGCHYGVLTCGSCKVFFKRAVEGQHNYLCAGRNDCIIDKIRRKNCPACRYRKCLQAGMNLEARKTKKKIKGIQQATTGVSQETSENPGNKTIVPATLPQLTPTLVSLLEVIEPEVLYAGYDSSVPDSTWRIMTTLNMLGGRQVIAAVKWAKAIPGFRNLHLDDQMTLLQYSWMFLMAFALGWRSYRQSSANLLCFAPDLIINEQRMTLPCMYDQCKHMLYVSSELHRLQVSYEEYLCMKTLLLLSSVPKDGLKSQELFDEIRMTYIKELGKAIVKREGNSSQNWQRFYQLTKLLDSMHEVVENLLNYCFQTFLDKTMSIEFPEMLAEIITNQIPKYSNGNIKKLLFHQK
Sequence of Lysosomal acid glucosylceramidase (Homo sapiens) (P04062 whole entry, looked up): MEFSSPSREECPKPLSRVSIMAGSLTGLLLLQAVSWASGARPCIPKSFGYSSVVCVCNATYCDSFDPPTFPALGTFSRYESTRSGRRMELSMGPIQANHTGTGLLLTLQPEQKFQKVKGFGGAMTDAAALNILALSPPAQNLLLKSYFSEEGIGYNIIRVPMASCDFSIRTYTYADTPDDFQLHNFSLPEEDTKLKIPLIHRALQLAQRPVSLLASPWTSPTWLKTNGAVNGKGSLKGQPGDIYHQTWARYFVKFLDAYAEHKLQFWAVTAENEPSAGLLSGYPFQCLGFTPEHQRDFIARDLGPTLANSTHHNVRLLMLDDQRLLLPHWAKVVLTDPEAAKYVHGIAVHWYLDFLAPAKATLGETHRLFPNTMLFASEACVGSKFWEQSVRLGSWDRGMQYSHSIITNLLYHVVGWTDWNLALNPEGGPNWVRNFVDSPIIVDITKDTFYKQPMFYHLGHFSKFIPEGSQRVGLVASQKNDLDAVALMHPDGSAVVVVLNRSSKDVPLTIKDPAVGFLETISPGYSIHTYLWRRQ

Consider `Cc1nnc(S(=O)(=O)c2ccc(N=Nc3c(N)nc(N)nc3N)cc2)s1`, for which the Potency in assay [1] is more than 11.4 µM; in [5], more than 46 µM; in [6], more than 9.22 µM. The values for the activity change, negative = inhibition in assay [2] and in assay [3] were -10.2% [at 2.29 µM] and 7.42%, respectively. Also, the activity, negative = inhibition in assay [4] is -3.59%. Moreover, the Potency result in assay [7] and in assay [8] was “inactive” throughout.
Turning to `COc1ccc2c(c1)N(CC[C@H]1CCCCN1C)c1ccccc1S2`, the Potency is more than 11.4 µM in assay [1]; 1.26 µM (active) in [2]; more than 46 µM in assay [5]; more than 9.22 µM in [6]; 0.0501 µM (active) in assay [9]. Further, the activity change, negative = inhibition in assay [3] is -80.4% (active). The activity, negative = inhibition in [4] is -6.74%. Further, the Potency result in assay [7] and in [8] was “inactive” each time.
For `O=C1Oc2ccccc2C(=O)/C1=C\N1C(=O)N/C(=C\c2ccccc2O)C1=O`, the Potency in assay [1] was more than 11.4 µM; in [2], 0.316 µM (active); in assay [5], more than 46 µM; in [6], more than 9.22 µM. Besides, the activity change, negative = inhibition in [3] was -7.15%. Also, the activity, negative = inhibition in assay [4] was -25.4%. Also, the Potency result in assay [7], in [8] and in assay [10] was “inactive” each time.
Regarding `O=C1C(Cl)=C(Sc2nnc3c4ccccc4c4ccccc4c3n2)C(=O)c2ccccc21`, the Potency in assay [1] was more than 11.4 µM; in assay [2], 0.398 µM (active); in assay [5], more than 46 µM; in assay [6], more than 9.22 µM; in assay [11] it was 1.58 µM (active). Further, in [4], the activity, negative = inhibition was -24.6%. In addition, the Potency entry in assay [7], in assay [8] and in assay [10] was “inactive” each time.
In the case of `CC(=O)Nc1ccc(Cc2ccc3[nH]c(=O)cc(C)c3c2)cc1`, the Potency in assay [1] is more than 11.4 µM; in assay [5], more than 46 µM; in assay [6], more than 9.22 µM. The Potency result in assay [2], in assay [7] and in assay [8] was “inactive” throughout. Besides, the activity, negative = inhibition in assay [4] is -9.78%.
Take `C[C@@]12CC[C@@H]3[C@@H](CC[C@H]4C[C@@H](O)CC[C@]43C)[C@H]1CC[C@@H]2c1cc(C(F)(F)F)n[nH]1`: the Potency in [1] was more than 11.4 µM; in [2], 3.98 µM (active); in assay [5], more than 46 µM; in assay [6], more than 9.22 µM. The activity, negative = inhibition in assay [4] is 16.7%. For the same molecule, the Potency result in [7] and in assay [8] was “inactive” each time.
For the molecule `CC(CC(=O)O)(CC(=O)O)c1ccccc1`, the values for the Potency in [1], in assay [5] and in [6] were more than 11.4 µM, more than 46 µM and more than 9.22 µM, respectively. In addition, the Potency result in assay [2], in assay [7], in assay [8] and in assay [11] was “inactive” in each case. Moreover, in [3], the activity change, negative = inhibition was 4.46%. Further, the activity, negative = inhibition in [4] is 7.69%.
Turning to `O=C1c2ccccc2C(O)(O)[C@@]1(O)[C@]1(O)C(=O)c2ccccc2C1(O)O`, the Potency was more than 11.4 µM in assay [1] and more than 9.22 µM in assay [6]. Also, the activity change, negative = inhibition in assay [2] is -7.5% [at 2.29 µM]; in assay [3] it was -0.902%; in assay [13], 11.5% [at 11.4 µM]. Further, the Potency result in assay [7], in assay [8], in assay [12] and in assay [11] was “inactive” each time.
